Test [1] in a line: Cell Viability - LYMP2-025 (AID 976). Also: series mostly up to about 92 µM. The procedure, abridged: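 CellTiter-Glo luminescence (cellular ATP) after 24 h compound exposure at 37 C; LYMP2-025 human lymphoblastoid cells, 2500/well, complete medium. Tetraoctylammonium bromide positive control. AC50 by Hill equation fit of qHTS concentration-response.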
A short description of test [2]: Cell Viability - LYMP2-002 (AID 977). Also: series mostly up to about 92 µM. The procedure, abridged: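 Human lymphoblastoid cells, 2500/well, complete medium; 5 h 37 C settle; compound 24 h 37 C; CellTiter-Glo, 30 min RT; luminescence. Decrease in ATP = cytotoxicity; AC50 via Hill equation.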
Test [3] is described as follows: Cell Viability - LYMP2-006 (AID 978).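 Also: series mostly up to about 92 µM; cells exposed to compound for 24 hours; nearly all actives have a fitted effect of over 60% in size.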 The gist of the method: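 Concentration-dependent loss of intracellular ATP in a human lymphoblastoid line after 24 hr treatment at 37 C was measured by CellTiter-Glo luminescence, with AC50 values obtained from standard Hill-equation modelling.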
A short description of test [4]: Cell Viability - LYMP2-007 (AID 979).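 Also: cells exposed to compound for 24 h before reading; nearly all actives have a fitted effect of over 60% in size.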 The gist of the method:
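qHTS cytotoxicity: 2500 cells/well, 5 hr 37 C settle, compound 24 hr 37 C, CellTiter-Glo 30 min RT, luminescence. Decrease in ATP = toxicity. AC50 by standard Hill equation; tetraoctylammonium bromide positive control.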

The nature of test [5]: Cell Viability - LYMP2-008 (AID 980). Also: nearly all actives have a fitted effect of over 60% in size. The procedure, abridged: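 Luminescent ATP read-out (CellTiter-Glo, 30 min RT) after 24 hr compound exposure at 37 C of human lymphoblastoid cells in complete medium. Decrease in ATP taken as cytotoxicity; AC50 derived by standard Hill fit of qHTS concentration-response data.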
Test [6] can be described thus: Cell Viability - LYMP2-010 (AID 981).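 Also: cells exposed to compound for 24 hours at 37 °C; nearly all actives have a fitted effect of over 55% in size.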 The gist of the method:
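qHTS cytotoxicity, 1536-well: 2500 cells/well, 5 hr settle, 24 hr compound at 37 C, CellTiter-Glo 30 min RT, luminescence read. Decrease in ATP = toxicity; AC50 via standard Hill equation. Positive control tetraoctylammonium bromide.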

The nature of test [7]: Cell Viability - LYMP2-012 (AID 982).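 Also: cellular ATP by luciferase luminescence where a drop means cytotoxicity; cells exposed to compound for one day before reading; nearly all actives have a fitted effect of over 55% in size.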
Test [8] in a line: Cell Viability - LYMP2-014 (AID 983). Also: series mostly up to about 92 µM; nearly all actives have a fitted effect of over 50% in size. The procedure, abridged:
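2500 cells/well, 5 hr 37 C; cpd 24 hr 37 C, complete medium; CellTiter-Glo 30 min RT, luminescence; ATP loss = toxicity; AC50 via Hill eqn; tetraoctylammonium bromide positive control.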

Test [9] can be described thus: Cell Viability - LYMP2-016 (AID 984).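 Also: cells exposed to compound for 24 hours at 37 °C; nearly all actives have a fitted effect of over 55% in size.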 The gist of the method: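 Acute toxicity in a Coriell human lymphoblastoid line is scored as loss of intracellular ATP over 24 h of treatment in complete medium. CellTiter-Glo signal is fitted across concentrations with the Hill equation to give AC50.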
Test [10] can be described thus: Cell Viability - LYMP2-018 (AID 985). Also: nearly all actives have a fitted effect of over 50% in size. The gist of the method:
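2500 cells/well; 5 hr 37 C; cmpd 24 hr 37 C, complete medium; CellTiter-Glo 30 min RT; luminescence. Tetraoctylammonium bromide positive control. AC50 via Hill fit.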

A short description of test [11]: Cell Viability - LYMP2-020 (AID 986). Also: series mostly up to about 92 µM; nearly all actives have a fitted effect of over 55% in size. The gist of the method:
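qHTS, 2500 cells/well; 5 hr then 24 hr compound exposure, 37 C; CellTiter-Glo luminescence after 30 min RT; ATP decrease taken as cytotoxicity; AC50 via Hill equation; tetraoctylammonium bromide positive control.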

Test [12] in a line: Cell Viability - LYMP2-022 (AID 987). Also: nearly all actives have a fitted effect of over 55% in size. The procedure, abridged: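 Luminescent ATP read-out (CellTiter-Glo, 30 min, RT) after 24 hr, 37 C compound exposure of 2500 human lymphoblastoid cells/well in complete medium. Cytotoxicity taken as concentration-dependent ATP loss; AC50 from standard Hill equation.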
Test [13] in a line: Cell Viability - LYMP2-024 (AID 988). Also: nearly all actives have a fitted effect of over 60% in size. The procedure, abridged: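 ATP-based luminescence (CellTiter-Glo, 30 min RT) after 24 h compound exposure at 37 C of 2500 lymphoblastoid cells/well; decrease in ATP taken as cytotoxicity. qHTS concentration-response fitted to standard Hill equation for AC50.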
A short description of test [14]: Cell Viability - LYMP1-002 - Assay at 24 hr (AID 993). The procedure, abridged: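 CellTiter-Glo luminescence (intracellular ATP) after 24 h compound exposure, 37 C, in LYMP1-002 human lymphoblastoid cells; decreased ATP taken as cytotoxicity. AC50 from standard Hill fit of concentration-response curves.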
The nature of test [15]: Cell Viability - LYMP1-002 - Assay at 40 hr (AID 994). Also: nearly all actives have a fitted effect of over 60% in size. The gist of the method:
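qHTS cytotoxicity; 2500 cells/well, 5 hr 37 C settle, compound 40 hr 37 C. CellTiter-Glo, 30 min RT, luminescence (ATP). Concentration-response, Hill fit → AC50. Pos. ctrl tetraoctylammonium bromide.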

Test [16] is described as follows: qHTS Assay for Identification of Small Molecule Inducers of Hypoxia Response (AID 2120; active = well fitted curve in the direction sought with a large enough effect in the signal ratio, with a control signal flat, not every such curve was filed as active; the % refers to the signal ratio). The gist of the method:
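Read-out: CCF4 FRET emission ratio 460nm/530nm (excitation 405nm), converted to %Activity, with AC50 fitted across a compound titration. ME-180 cells carried an HRE-driven beta-lactamase reporter; compound exposure 17 h, 37 degrees C.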
A general note: In qHTS, concentration-response curves come from the screen itself.

Test [17] deals with Estrogen receptor (Homo sapiens) (UniProt P03372). Briefly: qHTS assay for small molecule antagonists of estrogen receptor alpha signaling (AID 588513; active = well fitted curve in the direction sought with a large enough effect in the signal ratio, with a control signal flat, not every such curve was filed as active; the % refers to the signal ratio). The gist of the method: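 Cells were plated at 5000/well and incubated 4 h at 37 C. Compounds were added as 1:2 dilution series, duplicates. 17-beta-estradiol (0.5nM final) was added for 18 h before CCF4 detection.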
Test [18] has the same target. Briefly: qHTS assay for small molecule agonists of estrogen receptor alpha signaling (AID 588514; calls by dose curve; also: nearly all actives have a fitted effect of over 70% in size; also: potency is read from the fitted curve at half-maximal effect). The gist of the method:
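Read-out: CCF4 fluorescence from a beta-lactamase reporter in ER-alpha-UAS-bla HEK 293 cells after 18 hrs of compound exposure at 37 C. Normalized to 20 nM 17-beta-estradiol (100%) and DMSO (0%).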

Test [19] can be described thus: Cell Viability - LYMP2-026 (AID 989). Also: nearly all actives have a fitted effect of over 50% in size. The procedure, abridged:
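qHTS cytotoxicity: 2500 cells/well, 5 hr 37 C, compound 24 hr 37 C, CellTiter-Glo 30 min RT, luminescence. Tetraoctylammonium bromide positive control. AC50 via standard Hill fit.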

Values without a mark were called inactive. Results filed as inconclusive are left out. Calls of active or inactive are those of the source. Unless noted, calls follow the shape of the dose curve; as a rule, active = well fitted cell-killing curve with a large enough effect; inconclusive = small, poorly fitted or top-dose-only effect; inactive = flat fitted curve, though single readings scatter.

This note sets out measurements from PubChem BioAssay (NCATS).

Chain of Estrogen receptor (Homo sapiens) (P03372 whole entry, looked up): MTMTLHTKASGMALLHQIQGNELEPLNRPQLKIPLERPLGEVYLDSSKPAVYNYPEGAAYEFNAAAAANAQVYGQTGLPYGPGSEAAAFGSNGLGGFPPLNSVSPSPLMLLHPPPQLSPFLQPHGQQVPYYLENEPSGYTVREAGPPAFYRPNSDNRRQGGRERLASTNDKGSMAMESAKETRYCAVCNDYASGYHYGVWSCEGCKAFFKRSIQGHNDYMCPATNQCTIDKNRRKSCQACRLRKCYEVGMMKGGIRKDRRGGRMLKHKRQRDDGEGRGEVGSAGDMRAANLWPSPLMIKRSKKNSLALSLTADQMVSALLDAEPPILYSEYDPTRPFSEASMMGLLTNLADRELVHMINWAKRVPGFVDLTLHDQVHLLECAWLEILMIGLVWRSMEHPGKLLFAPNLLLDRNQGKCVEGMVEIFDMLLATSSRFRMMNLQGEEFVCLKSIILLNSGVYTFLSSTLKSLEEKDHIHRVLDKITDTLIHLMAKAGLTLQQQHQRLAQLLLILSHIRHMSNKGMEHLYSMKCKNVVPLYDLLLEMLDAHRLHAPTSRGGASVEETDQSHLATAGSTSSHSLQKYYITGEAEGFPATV

For `C(=C/c1ccccc1)/c1ccccc1`, the Potency entry in test [1], in test [2], in test [3], in test [4], in [5] and in [6] was “inactive” throughout. Moreover, the Potency result in test [7], in [8], in test [9], in test [10], in test [11] and in test [12] was “inactive” each time. For the same compound, the Potency result in test [13], in [14], in test [15] and in test [18] was “inactive” in each case. For the same compound, the outcome in [16] and in [17] was inactive.
`C=CCCCCCC`: the Potency result in test [1], in test [2], in [3], in [4], in test [5] and in test [6] was “inactive” throughout. For the same compound, the Potency result in test [7], in [8], in test [9], in test [10], in [11] and in test [12] was “inactive” each time. In addition, the Potency result in test [13], in [14] and in [15] was “inactive” throughout. The outcome in test [19], in test [16] and in [17] was inactive. In test [18], the Potency is 12.6 µM (active).
On to `Clc1cc(Cl)cc(Cl)c1`, for which the Potency entry in test [1], in test [2], in [3], in test [4], in test [5] and in test [6] was “inactive” each time. Further, the Potency result in test [7], in [8], in [9], in test [10], in [11] and in test [12] was “inactive” in each case. Further, the Potency result in [13], in test [15] and in test [18] was “inactive” each time. In addition, the compound was classed as inactive in test [16] and in test [17].
As to `CCCCC(C=O)CC` (stereo not given), the Potency entry in test [1], in [2], in test [3], in [4], in test [5] and in [6] was “inactive” throughout. In addition, the Potency entry in test [7], in [8], in [9], in [10], in test [11] and in test [12] was “inactive” each time. Moreover, the Potency result in [13], in test [15] and in [18] was “inactive” throughout. The outcome in test [19], in test [16] and in [17] was inactive.
Regarding `COC(=O)CS`, the Potency result in [1], in test [2], in test [3], in test [4], in [5] and in test [6] was “inactive” in each case. The Potency entry in test [7], in [8], in test [9], in test [10], in test [11] and in test [12] was “inactive” in each case. The Potency result in [13], in test [14], in test [15] and in test [18] was “inactive” in each case. For the same compound, the call in test [19], in test [16] and in [17] was inactive.
Take `CCCCCO`: the Potency entry in test [1], in test [2], in test [3], in test [4], in test [5] and in test [6] was “inactive” in each case. The Potency entry in test [7], in [8], in [9], in test [10], in test [11] and in [12] was “inactive” throughout. Moreover, the Potency result in test [13], in [14], in test [15] and in test [18] was “inactive” in each case. In addition, the call in [19], in [16] and in test [17] was inactive.
Take `CC(=O)c1ccccc1[N+](=O)[O-]`: the Potency entry in test [1], in test [2], in test [3], in [4], in [5] and in test [6] was “inactive” throughout. Moreover, the Potency result in test [7], in [8], in test [9], in [11], in test [12] and in [13] was “inactive” in each case. Besides, the Potency result in [14], in test [15] and in [18] was “inactive” throughout. In addition, the compound was called inactive in [19], in test [16] and in test [17].
For the compound `Nc1cc([N+](=O)[O-])ccc1C(=O)O`, the Potency entry in test [1], in test [2], in [3], in test [4], in test [5] and in [6] was “inactive” each time. In addition, the Potency entry in [7], in [8], in [9], in [10], in test [11] and in test [12] was “inactive” throughout. Besides, the Potency entry in test [13], in test [14] and in [18] was “inactive” throughout. In addition, the compound was called inactive in [16] and in test [17].
